How the values were obtained:
Conditions in all cases: concentration: 1 μM,replicates: in singlicate; n = 1
NIM1 = tested on: T1, NIM1
T1 construct: gene MGC42105

NLK = tested on: NLK
OSR1 = tested on: T2, OSR1
T2 construct: gene OXSR1

PAK1 = tested on: PAK1
PAK2 = tested on: PAK2
PAK3 = tested on: PAK3
PAK4 = tested on: PAK4
PAK6 = tested on: PAK6
PAK7 = tested on: PAK7
PCTK1 = tested on: T3, PCTK1
T3 construct: gene CDK16

PCTK2 = tested on: T4, PCTK2
T4 construct: gene CDK17

PCTK3 = tested on: T5, PCTK3
T5 construct: gene CDK18

PDGFRA = tested on: PDGFRA
PDGFRB = tested on: PDGFRB
PDPK1 = tested on: PDPK1
PFTAIRE2 = tested on: PFTAIRE2
PFTK1 = tested on: T6, PFTK1
T6 construct: gene CDK14

PHKG1 = tested on: PHKG1
PHKG2 = tested on: PHKG2
PIK3C2B = tested on: PIK3C2B
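Also: KINOMEscan kinase panel screen.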

Structure (SMILES): OCCn1cc(-c2cnc3nnn(Cc4ccc5ncccc5c4)c3n2)cn1
- %Inh (NIM1): 0%
- %Inh (NLK): 0%
- %Inh (OSR1): 0%
- %Inh (PAK1): 6%
- %Inh (PAK2): 13%
- %Inh (PAK3): 0%
- %Inh (PAK4): 11%
- %Inh (PAK6): 0%
- %Inh (PAK7): 0%
- %Inh (PCTK1): 0%
- %Inh (PCTK2): 0%
- %Inh (PCTK3): 0%
- %Inh (PDGFRA): 0%
- %Inh (PDGFRB): 0%
- %Inh (PDPK1): 0%
- %Inh (PFTAIRE2): 0%
- %Inh (PFTK1): 0%
- %Inh (PHKG1): 5%
- %Inh (PHKG2): 0%
- %Inh (PIK3C2B): 0%

Structure (SMILES): CC(C)S(=O)(=O)N1CCN(Cc2ccc3c(c2)nc(NC(=O)c2ccsc2)n3C[C@H](O)c2ccccc2)CC1 [GW635815]
- %Inh (NIM1): 20%
- %Inh (NLK): 0%
- %Inh (OSR1): 10%
- %Inh (PAK1): 22%
- %Inh (PAK2): 27%
- %Inh (PAK3): 15%
- %Inh (PAK4): 44%
- %Inh (PAK6): 9%
- %Inh (PAK7): 35%
- %Inh (PCTK1): 0%
- %Inh (PCTK2): 0%
- %Inh (PCTK3): 4%
- %Inh (PDGFRA): 0%
- %Inh (PDGFRB): 38%
- %Inh (PDPK1): 4%
- %Inh (PFTAIRE2): 19%
- %Inh (PFTK1): 0%
- %Inh (PHKG1): 64%
- %Inh (PHKG2): 43%
- %Inh (PIK3C2B): 0%

Structure (SMILES): CCNCC(Cc1ccccc1)NC(=O)c1cc(Br)c(-c2ccnc3[nH]ccc23)s1.Cl.Cl (stereo not shown) [GSK1383280]
- %Inh (NIM1): 20%
- %Inh (NLK): 0%
- %Inh (OSR1): 8%
- %Inh (PAK1): 26%
- %Inh (PAK2): 40%
- %Inh (PAK3): 62%
- %Inh (PAK4): 44%
- %Inh (PAK6): 60%
- %Inh (PAK7): 78%
- %Inh (PCTK1): 0%
- %Inh (PCTK2): 15%
- %Inh (PCTK3): 0%
- %Inh (PDGFRA): 51%
- %Inh (PDGFRB): 75%
- %Inh (PDPK1): 0%
- %Inh (PFTAIRE2): 0%
- %Inh (PFTK1): 21%
- %Inh (PHKG1): 27%
- %Inh (PHKG2): 20%
- %Inh (PIK3C2B): 0%

Structure (SMILES): O=C1NCCc2[nH]c(-c3ccncc3)cc21
- %Inh (NIM1): 45%
- %Inh (NLK): 22%
- %Inh (OSR1): 3%
- %Inh (PAK1): 38%
- %Inh (PAK2): 40%
- %Inh (PAK3): 42%
- %Inh (PAK4): 14%
- %Inh (PAK6): 17%
- %Inh (PAK7): 0%
- %Inh (PCTK1): 0%
- %Inh (PCTK2): 0%
- %Inh (PCTK3): 1%
- %Inh (PDGFRA): 27%
- %Inh (PDGFRB): 17%
- %Inh (PDPK1): 0%
- %Inh (PFTAIRE2): 0%
- %Inh (PFTK1): 0%
- %Inh (PHKG1): 0%
- %Inh (PHKG2): 14%
- %Inh (PIK3C2B): 21%

Structure (SMILES): COc1cc(Nc2nccc(N3CCC(NC(=O)c4cccc(C#N)c4)C3)n2)cc(OC)c1OC (stereo not shown) [GSK1379751]
- %Inh (NIM1): 16%
- %Inh (NLK): 7%
- %Inh (OSR1): 2%
- %Inh (PAK1): 2%
- %Inh (PAK2): 0%
- %Inh (PAK3): 0%
- %Inh (PAK4): 0%
- %Inh (PAK6): 0%
- %Inh (PAK7): 1%
- %Inh (PCTK1): 0%
- %Inh (PCTK2): 0%
- %Inh (PCTK3): 0%
- %Inh (PDGFRA): 0%
- %Inh (PDGFRB): 70%
- %Inh (PDPK1): 0%
- %Inh (PFTAIRE2): 0%
- %Inh (PFTK1): 3%
- %Inh (PHKG1): 0%
- %Inh (PHKG2): 0%
- %Inh (PIK3C2B): 0%

Structure (SMILES): C[C@@H](Oc1cc(-n2cnc3cc(-c4ccncc4)ccc32)sc1C(N)=O)c1ccccc1Cl [GSK479719]
- %Inh (NIM1): 51%
- %Inh (NLK): 0%
- %Inh (OSR1): 18%
- %Inh (PAK1): 21%
- %Inh (PAK2): 22%
- %Inh (PAK3): 27%
- %Inh (PAK4): 0%
- %Inh (PAK6): 5%
- %Inh (PAK7): 94.2%
- %Inh (PCTK1): 1%
- %Inh (PCTK2): 0%
- %Inh (PCTK3): 15%
- %Inh (PDGFRA): 67%
- %Inh (PDGFRB): 95.1%
- %Inh (PDPK1): 40%
- %Inh (PFTAIRE2): 17%
- %Inh (PFTK1): 18%
- %Inh (PHKG1): 0%
- %Inh (PHKG2): 16%
- %Inh (PIK3C2B): 0%

Structure (SMILES): CN(c1cccc(CNc2nc(Nc3ccc4c(c3)CC(=O)N4)ncc2C(F)(F)F)c1)S(C)(=O)=O
- %Inh (NIM1): 0%
- %Inh (NLK): 8%
- %Inh (OSR1): 0%
- %Inh (PAK1): 15%
- %Inh (PAK2): 42%
- %Inh (PAK3): 0%
- %Inh (PAK4): 11%
- %Inh (PAK6): 14%
- %Inh (PAK7): 13%
- %Inh (PCTK1): 0%
- %Inh (PCTK2): 2%
- %Inh (PCTK3): 4%
- %Inh (PDGFRA): 34%
- %Inh (PDGFRB): 72%
- %Inh (PDPK1): 65%
- %Inh (PFTAIRE2): 10%
- %Inh (PFTK1): 17%
- %Inh (PHKG1): 40%
- %Inh (PHKG2): 18%
- %Inh (PIK3C2B): 0%

Structure (SMILES): Cc1ccc2c(-c3ccnc(Nc4ccc(C(F)(F)F)cc4)n3)cnn2n1 [GW819776]
- %Inh (NIM1): 3%
- %Inh (NLK): 24%
- %Inh (OSR1): 0%
- %Inh (PAK1): 1%
- %Inh (PAK2): 50%
- %Inh (PAK3): 18%
- %Inh (PAK4): 0%
- %Inh (PAK6): 0%
- %Inh (PAK7): 0%
- %Inh (PCTK1): 6%
- %Inh (PCTK2): 12%
- %Inh (PCTK3): 0%
- %Inh (PDGFRA): 0%
- %Inh (PDGFRB): 45%
- %Inh (PDPK1): 0%
- %Inh (PFTAIRE2): 12%
- %Inh (PFTK1): 0%
- %Inh (PHKG1): 18%
- %Inh (PHKG2): 0%
- %Inh (PIK3C2B): 0%
